Source: PubChem BioAssay AID463173 (ICCB-Longwood Screening Facility, Harvard Medical School, 2010)
Out of some 52,000 compounds screened, about 4,300 (8.3%) were called active. Rule as the data show it: active = survival mostly below about 52% (no sharp cut-off); inactive = mostly above about 56%. Only a selection was taken, and actives are over-represented in it overall.

Test system: DeltatarO mutant
Experiment: S. aureus survival, RN4220 and DeltatarO strains – OD600, teichoic acid synthesis inhibitors, primary screen (AID 463173)
Conditions: S. aureus RN4220 wild type/DeltatarO growth, OD600, 18 h, stronger effect = lower value, screened at 18.75 µg/mL (by protocol)

Compound	survival
Cc1cc(C)cc(NC(=O)N2CCN(C(=O)c3nsc4ccccc34)CC2)c1	88% (inactive)
COc1cc(Cl)c(C)cc1NC(=O)CCn1c(=O)c2cccn2c2cccnc21	83% (inactive)
O=C(CCCn1c(=O)c2cccn2c2ccc(F)cc21)NCCc1ccccc1	47% (active)
Cc1cc2n(n1)CCCN2C(=O)Nc1ccccc1C(F)(F)F	76% (inactive)
Oc1ccc(NCc2ccc(OCc3ccccc3Cl)cc2)cc1	35% (active)
COc1ccc(-c2cc(OC(=O)c3cccc(Cl)c3)c3c(C)oc(C)c3c(=O)c2)cc1	132% (inactive)
O=C(NCC(c1ccco1)S(=O)(=O)c1cccs1)c1ccc(F)c(F)c1 (stereo unspecified)	75% (inactive)
COCCNc1oc(-c2ccc(OC)cc2)nc1C#N	54% (inactive)
COc1ccc(NS(=O)(=O)c2ccc3[nH]c4c(c3c2)CCCCCC4)cc1	-2% (active)
Cc1ccc(Sc2c(C)nn(C(=O)COc3ccc(F)cc3)c2C)cc1	92% (inactive)
COc1cccc(-c2cc(C(F)(F)F)nc(NCCc3ccccc3)n2)c1	-8% (active)
CCOc1ccc2c(c1)NC(c1cccs1)=NC(c1ccc(F)cc1)=N2	50% (inactive)
COc1ccc(Cl)cc1NS(=O)(=O)c1cc(-c2cc(C)no2)ccc1C	87% (inactive)
COc1cc(C(=O)N2CCN(CCc3ccncc3)CC2)cc(OC)c1OC	89% (inactive)
Cc1ccc(NC(=O)Cc2coc3ccc(C(C)C)cc23)c(C)c1	88% (inactive)
O=C(NCCCN1CCN(c2ccc(F)cc2)CC1)c1cc2c(Cl)nc3ccccc3c2s1	91% (inactive)
CCOC(=O)c1c(C)oc2ncnc(Nc3ccc(OC)cc3OC)c12	97% (inactive)
O=C(CSc1nc2c([nH]c3ccccc32)c(=O)n1-c1ccccc1)c1ccc(Cl)cc1	92% (inactive)
COc1ccc(C(=O)c2sc(Nc3cc(Cl)ccc3C)nc2N)cc1OC	131% (inactive)

Compound	survival
O=C(CS(=O)(=O)c1cccc2nsnc12)Nc1ccc(F)cc1	97% (inactive)
Cc1ccc(N(CCO)S(=O)(=O)c2ccc(NC3=NS(=O)(=O)c4ccccc43)cc2)cc1	96% (inactive)
Cc1[nH]c2ccccc2c1C1(O)C(=O)Nc2ccc(Cl)cc21 (stereo unspecified)	66% (inactive)
Cc1cccc(OCc2nc(CC(=O)Nc3ccc(C)c(C)c3)cs2)c1	85% (inactive)
O=C(O)CCc1ccc(-c2ccc(F)cc2)n1CCC(=O)O	103% (inactive)
CCCCNC(=O)Cn1cnc2sc(C)c(S(=O)(=O)N3CCN(c4ccccc4OC)CC3)c2c1=O	86% (inactive)
COc1ccc(-c2noc(CSc3nnc(-c4ccncc4)n3-c3ccc(OC)cc3)n2)cc1	92% (inactive)
O=C(NCc1ccccc1Cl)NCc1noc2ccccc12	45% (inactive)
Nc1c(-c2nc(-c3ccc(Cl)cc3)cs2)c2ccccn2c1C(=O)c1ccc2c(c1)OCO2	101% (inactive)
COc1ccccc1C(=O)Nc1nnc(S(=O)(=O)N2CCCCCC2)s1	56% (active)
CCOc1ccc(CCNC(=O)c2ccc3c(c2)sc2nc(-c4ccc(F)cc4)cn23)cc1OCC	42% (active)
O=C(NCCCN1CCCCC1)c1ccc2c(c1)sc1nc(-c3ccc(F)cc3)cn12	53% (active)
CC(C)Oc1ccc(CNC(=O)c2ccc3c(c2)N(C)C(=O)C2CCCCN32)cc1 (stereo unspecified)	37% (active)
COc1ccc(C2CC(=O)c3cc(-c4nc(-c5ccc(C)cc5)cs4)c(=O)[nH]c3C2)cc1 (stereo unspecified)	76% (inactive)
CSc1cccc(NC(=O)C(c2ccccc2)N2Cc3ccccc3C2=O)c1 (stereo unspecified)	88% (inactive)
Cc1cccc(N2CCN(Cc3nnc(-c4cccc(Br)c4)o3)CC2)c1C	72% (inactive)
N#Cc1nc(-c2ccc(COc3ccc(Cl)cc3)o2)oc1N1CCC(C(N)=O)CC1	34% (active)
COc1ccc(CCNC(=O)CCCn2c(=O)c3ccccc3n(Cc3cccc(Cl)c3)c2=O)cc1OC	72% (inactive)
COc1cccc(C2C=C(c3ccccc3)Nc3c(C(=O)Nc4ccccc4)cnn32)c1OC (stereo unspecified)	13% (active)

Compound	survival
COC(=O)Cc1c(C)nc2nc(-c3ccc(C)cc3)[nH]n2c1=O	92% (inactive)
CCOc1ccc(-c2cc(NC(=O)c3cccc(Cl)c3)c(C(=O)OC)s2)cc1	77% (inactive)
COCCn1ccc2c(OCC(=O)NCc3ccc(F)cc3)cccc2c1=O	92% (inactive)
COc1cc([N+](=O)[O-])ccc1NC(=O)N1CCC2(CC1)Nc1ccccc1-n1cccc12	37% (active)
CCn1ccc2c(OCC(=O)Nc3ccccc3C(F)(F)F)cccc2c1=O	85% (inactive)
CCCCC12CN3CC(C)(CN(C1)C3c1cc(Br)ccc1O)C2=O (stereo unspecified)	72% (inactive)
O=C(CCNS(=O)(=O)c1ccc2c(c1)CCN2C(=O)C1CC1)N1CCN(c2cccc(Cl)c2)CC1	122% (inactive)
CCOc1ccc(C(=O)Nc2cccc(C(=O)OCc3cc(=O)n4nc(C5CC5)sc4n3)c2)cc1	83% (inactive)
c1ccc(-c2cnnn2-c2ccccc2)cc1	87% (inactive)
CCC(c1nnnn1CCOC)N1CCN(c2nc3ccccc3s2)CC1 (stereo unspecified)	87% (inactive)
O=C(NCCc1csc2nc(-c3cccc(F)c3)nn12)c1ccc(Br)o1	76% (inactive)
CCC(Sc1nc2cc(OC)c(OC)cc2c(=O)n1Cc1ccc(Cl)cc1)C(=O)NCCOC (stereo unspecified)	91% (inactive)
Cc1oc2ccc(O)c(CN(C)Cc3ccccc3)c2c1C(=O)Nc1cccc(C(F)(F)F)c1	6% (active)
COc1ccc(OC)c(-c2noc(N3CCN(c4ccc(C(C)=O)cc4)CC3)n2)c1	134% (inactive)
COc1nc(N2CCCCCC2)nc(N2CCCCCC2)n1	66% (inactive)
CCN1C(=O)C2C(c3ccc(OC)cc3)NC(CC)(C(=O)OC)C2C1=O (stereo unspecified)	56% (inactive)
Cc1ccc(NC(=O)CSc2ncc(S(=O)(=O)c3ccc(C(C)C)cc3)c(=O)[nH]2)cc1C	87% (inactive)
COCCCNC(=O)c1ccc(CSc2nc3cccnc3n2Cc2ccc(OC)cc2)cc1	107% (inactive)
